# Experimental data taken from PubChem BioAssay (NCI).
# The panel holds about 83,000 compounds, 20% with a hit somewhere; the sample as a whole holds those more often.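 Growth was measured after 48 h exposure to one concentration of compound in 96-well plates. Values under 10 count as active.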 Values without a mark were called inactive. Calls of active or inactive are those of the source.
# System: HL-60(TB) leukemia
# Assay: NCI-60 one-dose screen, 48 h (100 = growth as untreated, 0 = no growth, -100 = all killed)
# Settings: 10 µM unless noted
row,SMILES,growth
1,O=C(c1ccccc1)N1N=C(c2ccc(-n3ccc(C(F)(F)F)n3)cc2)CC1c1ccc[nH]1 (centres undefined),93.3%
2,CS(=O)(=O)N1CCc2c(-c3cnc(N)nc3)nc(N3CCOCC3)nc21,34.9%
3,CS(=O)(=O)c1ccc(C(=O)N/N=C/c2ccccc2Cl)cc1,52.3%
4,N#Cc1nc(C#N)c(Sc2ccccc2)c(Sc2ccccc2)c1Sc1ccccc1,-37.2% (active)
5,CCCCC/C=N/Nc1nc(C)cc(=O)[nH]1,108%
6,O=C(CCc1nnc(-c2c(Cl)cccc2Cl)o1)c1nc2ccccc2[nH]1,-33.8% (active)
7,CCC(C)C(N)C(=O)NC(CC(C)C)C(=O)N1CCCC1C(=O)NC(Cc1c[nH]c2ccccc12)C(=O)NC(CCCCN)C(=O)NC(Cc1c[nH]c2ccccc12)C(=O)N1CCCC1C(=O)NC(Cc1c[nH]c2ccccc12)C(=O)NC(Cc1c[nH]c2ccccc12)C(=O)N1CCCC1C(=O)NC(Cc1c[nH]c2ccccc12)C(=O)NC(CCCNC(=N)N)C(=O)NC(CCCNC(=N)N)C(N)=O (centres undefined),-2.6% (active)
8,COc1ccc(CNc2c3ccccc3nc3ccccc23)c(OC)c1,36.9%
9,COc1cc(/C=C2\Oc3cc(OCC(=O)c4ccccc4)ccc3C2=O)cc(OC)c1OC,118%
10,NC(N)=N/N=C/CO,102%
11,Cc1cc(Nc2ncc(Cl)c(Nc3ccccc3S(=O)(=O)C(C)C)n2)c(OC(C)C)cc1C1CCNCC1,-65% (active)
12,CC(N)C(Cc1ccccc1)c1ccc(Cl)cc1 (centres undefined),66.5%
13,O=C(CSc1nc(-c2ccccc2)cc(=O)[nH]1)Nc1nc(-c2ccccc2)cs1,95.7%
14,COc1ccc(C(=O)/C=C/c2c(Cl)c3c(c(OC)c2Cl)OCC(=O)N3)cc1,13.8%
15,c1ccc(OCCC[P+](c2ccccc2)(c2ccccc2)c2ccccc2)cc1,-57.3% (active)
16,CC1CN(C2CCCCC2)C(=O)NC1=O (centres undefined),75.8%
17,NNC(=O)C1CC2c3ccccc3C1c1ccccc12 (centres undefined),113%

row,SMILES,growth
1,COc1ccc(-c2nn(-c3cccc(Cl)c3)cc2-c2cc(-c3ccccc3)nc(N)n2)cc1,56.3%
2,COC(=O)c1cc(-c2ccccc2)[nH]c1N/N=C/c1c(Cl)cccc1Cl,-42.9% (active)
3,COC(=O)c1c(C)nc(C)c2c1C(=O)C(Br)=C(NCCN1CCOCC1)C2=O,61.9%
4,C=C(C[n+]1ccccc1)[C@@H]1CC[C@]2(C(=O)OC)CC[C@]3(C)[C@H](CC[C@@H]4[C@@]5(C)CCC(=O)C(C)(C)[C@@H]5CC[C@]43C)[C@@H]12,58%
5,O=C(CN1CCN(c2cc3c(cc2F)c(=O)c(C(=O)O)cn3C2CC2)CC1)Nc1ccc(C(=O)/C=C/c2ccc(Cl)cc2)cc1,134%
6,O=C(CC1(O)C(=O)Nc2ccc(Br)cc21)c1ccc(Cl)cc1 (centres undefined),80.1%
7,CSc1ccc2c3c(n(CCCn4ccnc4)c(=O)c2c1)-c1ccccc1C3=O,15.5%
8,NC(=O)c1c(OCc2c(F)cc(Br)cc2F)nsc1NC(=O)NCCCCN1CCCC1,-64.6% (active)
9,CCN(CC)CC(=O)Nc1ccc2ncnc(Nc3ccc(Oc4cccc(F)c4)c(Cl)c3)c2c1,16.2%
10,Clc1ccc(-c2cc(-c3ccccc3)nc(NCCNc3ccnc4cc(Cl)ccc34)n2)cc1,-31.9% (active)
11,CN(Cc1cccc(C(F)(F)F)c1)C(=O)[C@@H](CC(=O)N1CCC(N2CCCCC2)CC1)N1C(=O)[C@@H](N2C(=O)OC[C@@H]2c2ccccc2)[C@H]1/C=C/c1ccccc1,70.1%
12,C=C(CNCCc1ccc(O)cc1)[C@@H]1CC[C@]2(CO)CC[C@]3(C)[C@H](CC[C@@H]4[C@@]5(C)CCC(NCCc6ccc(O)cc6)C(C)(C)[C@@H]5CC[C@]43C)[C@@H]12 (some centres undefined),-65.2% (active)
13,O=C(CCN1C(=O)/C(=C/c2ccc(O)cc2)SC1=S)Nc1ccc(Cl)cc1,65.5%
14,CC(C)CCN(CCCNc1c2c(nc3cc(Cl)ccc13)CCCC2)CCC(C)C,70.4%
15,Cc1ccc2[nH]c(=O)c3c(c2c1)OC(N)=C(C#N)C31C(=O)c2cccc3cccc1c23 (centres undefined),98.6%
16,COc1ccc(/C=N/OCC(O)CN2CCC(O)CC2)cc1OC1CCCC1 (centres undefined),100%
17,O=C1C(=O)N(CCCCn2cc(-c3ccccc3)nn2)c2ccccc21,118%
